RmlCD inh 1536: inhibitors of Mycobacterium tuberculosis RmlC and RmlD coupled enzymes; AID 1533; 160,000 compounds, 0.03% hits; inhibition, % at 3.6 µM; RmlC+RmlD coupled enzyme assay, percent inhibition; primary screen in compound mixtures; in the data active means inhibition mostly above about 34%, no sharp cut-off
* marks the source's active call; other numbers are inactive results. Shown is part of a subset that was picked to be rich in hits.

SMILES	RmlCD inh 1536
COC(=O)c1cc(=O)c2cccc(OC)c2[nH]1	62.4*
Cc1nnc(SCC(=O)N2c3ccccc3CC2C)[nH]c1=O (centres undefined)	-9.0
N#Cc1cnn2c(-c3ccccc3)ccnc12	11.4
COc1ccc(-c2cc3nc(C)n(N)c(=O)c3s2)cc1	9.6
O=C(Nc1ccc(C(=O)O)cc1)Nc1ccc(F)cc1F	4.7
CCCn1c(=N)c(C(=O)NCC2CCCO2)cc2c(=O)n3cccc(C)c3nc21 (centres undefined)	108.9*
COC(=O)Cc1c(C)c2cc(Cl)c(OC(=O)c3ccco3)cc2oc1=O	21.2
Cc1cccn2c(=O)c(C=Nc3ccc(Cl)cc3)c(NCCO)nc12	-2.3
CCNC(=O)c1cc2c(=O)n3cccc(C)c3nc2n(CCc2ccccc2)c1=N	32.2*
CN1C(=O)C(CC(=O)NCCc2ccccc2)N(NC(=O)c2ccc(Cl)cc2)C1=S (centres undefined)	15.5
CC(N)(C(=O)O)c1cccc(OCc2cccc(Cl)c2)c1 (centres undefined)	8.5
Cc1ccc(NC(=O)COC(=O)[C@H](C)NC(N)=O)c(C)c1	1.6
Cc1ccc(C(=O)OCC(=O)N(C)C2CCS(=O)(=O)C2)cc1[N+](=O)[O-] (centres undefined)	3.5
Cc1ccc2nc(NC(=O)c3cc(-c4ccco4)nc4ccccc34)sc2c1	5.2
COc1ccc(CCNC(=S)N2CCC(Cc3ccccc3)CC2)cc1OC	-11.3
Cn1c(N)c(C(=O)CSc2nc(N)cc(N)n2)c(=O)n(C)c1=O	6.7
Cc1cc(C)c2c(N)c(C(=O)c3ccccc3)sc2n1	4.9
COc1cccc2c(=O)cn[nH]c12	-1.4
CCCCOCCCn1c(-c2ccco2)nc2nc3ccccc3nc21	56.6*
O=C(Nc1nc2ccccc2s1)c1cc(-c2ccco2)nc2ccccc12	37.1*
Nc1c2ccccc2nc2ccccc12	-7.9
Cc1ccc(-n2c(-c3ccco3)nc3nc4ccccc4nc32)cc1F	7.5
O=C(CC1SC(=O)NC1=O)Oc1ccc(/C=N/NC(=O)c2ccccc2O)cc1 (centres undefined)	5.7
CO/N=C/C(C#N)=C/c1cc(C(=O)c2ccccc2)cn1C	9.4
NC(=O)c1nn(-c2ccccc2)nc1N	78.9*
SMILES	RmlCD inh 1536
Cc1cccn2c(=O)c(C=Nc3ccccc3)c(NCCO)nc12	54.5*
Cc1c2ccccc2nc2c(F)c(N(C)C)c(F)c(F)c12	-18.6
COc1ccc(-c2cc3nc4n(c(=O)c3s2)CCCCC4)cc1	-8.1
CC(=O)Nc1sc(/C(C#N)=C/c2ccc(Cl)c(Cl)c2)nc1-c1ccc(C)cc1	75.4*
CCN1CCN(CCCNC(=O)c2cc3cc4ccc(OC)cc4nc3o2)CC1	-2.5
COc1ccc(-c2cc(C(F)(F)F)n3nc(C(=O)N4CCC5(CC4)OCCO5)cc3n2)cc1OC	-4.2
Nc1nn(-c2ccccc2)nc1C(=O)OCc1ccccc1	8.7
CCCC1(C(=O)OCC)NC(c2ccco2)C2C(=O)N(C)C(=O)C21 (centres undefined)	5.7
CC(=O)Nc1cc(C(=O)N2CCc3ccccc3C2)ccc1Sc1ccc(Cl)cc1	2.5
CC(Oc1ccc(Cl)cc1Cl)c1ccn[nH]1 (centres undefined)	8.4
Cc1ccc(CN2CCN(Cc3cnc(N4CCOCC4)s3)CC2CCO)cc1 (centres undefined)	5.3
Cc1cc2ccccc2n2c(SCC(=O)NCC3CCCO3)nnc12 (centres undefined)	-7.7
Cc1ccc2c(c1)c1ncnc(N3CCN(c4ccccc4)CC3)c1n2C	8.4
COc1ccc(C(=O)OCC(=O)NC(=O)NC2CCCC2)c(OC)c1	1.2
Cc1ccc2c(c1)c1ncnc(N3CCC4(CC3)OCCO4)c1n2C	9.7
COc1ccc(OC)c2[nH]c(=O)c(CCNC(C)=O)cc12	-10.4
COc1ccc(/C=N/NC(=O)c2sc3nc(C)cc(C)c3c2N)cc1	-2.0
COc1ccc(-c2cc(C(F)(F)F)n3nc(C(=O)Nc4cc(C)on4)cc3n2)cc1OC	9.9
Cc1cccn2c(=O)c(C=NCCO)c(Nc3ccc(Cl)cc3)nc12	-5.0
O=c1oc2c(CN3CCOCC3)c(O)c(Cl)cc2c2c1CCCC2	2.0
COc1ccc(-c2cc(C(F)(F)F)n3nc(C(=O)N(C)Cc4ccccc4)cc3n2)cc1OC	40.3*
COc1ccc(-c2cc3nc4n(c(=O)c3s2)CCC4)cc1	76.6*
Cc1nnc(NC(=O)CSc2ccc(-c3ccccn3)nn2)s1	-10.6
Cc1nn(-c2ccccc2)nc1C(N)=O	-6.6
CC(=O)Nc1sc(N/N=C/c2ccc(C)cc2)nc1-c1ccc(C)cc1	-5.8
SMILES	RmlCD inh 1536
CCCCNC(=O)c1cc2c(=O)n3cccc(C)c3nc2n(Cc2ccccc2)c1=N	-4.8
CCc1ccccc1NC(=O)c1ccc(CN2CCC(Cc3ccccc3)CC2)cc1	-2.4
COc1ccc(OC)c(/C=N/NC(=O)c2cc3c(OC)cccc3[nH]2)c1	-4.6
COc1cccc(/C=N/NC(=O)c2cc3c(OC)cccc3[nH]2)c1O	68.7*
COc1ccc(CCNC(=O)c2c(N)no[n+]2[O-])cc1OC	8.0
O=C(NNC(=O)C1CCCN(S(=O)(=O)c2cccc(F)c2)C1)C1CC1 (centres undefined)	10.4
CCOc1ncccc1C(=O)Nc1ccc2c(C)cc(=O)oc2c1	1.5
CN(C)c1c2ccccc2nc2c(F)c(F)c(F)c(F)c12	40.9*
